Consider 28 compounds from PubChem BioAssay (NCATS).

Inconclusive results are not listed. Calls of active or inactive are those of the source. Calls come from the whole dose curve; as a rule, active = well fitted curve in the direction sought with a large enough effect; inconclusive = small, poorly fitted or top-dose-only effect, or another doubt; inactive = no such curve, though single readings can be large; an effect the other way counts as inactive or inconclusive.

A short description of experiment [1]: qHTS of pediatric cancer cell lines to identify multiple opportunities for drug repurposing: Primary screen for OHS-50 cells (AID 1347103). Note: nearly all actives have a fitted effect of over 40% in size. Note: potency is the fitted concentration of half-maximal effect. Summed up: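 Cells (500-1,000/well) rested 5 h, then received compounds for 48 h; metabolically active cells were measured by CellTiter-Glo luminescence. Final concentrations spanned up to 46 µM (MIPE, 11-point) or 0.59 nM-46 µM (NPC, 8-point) in primary screens, 11-point in follow-ups.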
Background: qHTS replaces the single test concentration by a dilution series.

A short description of experiment [2]: qHTS of pediatric cancer cell lines to identify multiple opportunities for drug repurposing: Primary screen for RD cells (AID 1347104). Note: nearly all actives have a fitted effect of over 55% in size. Note: potency is the fitted concentration of half-maximal effect. A digest of the protocol: (§1)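 Plated cells (500-1,000 per well, growth media) were allowed to settle for 5 hours, treated with compound dilutions for 48 hours, then lysed with CellTiter-Glo for 15 min at room temperature before luminescence reading.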

A short description of experiment [3]: qHTS of pediatric cancer cell lines to identify multiple opportunities for drug repurposing: Primary screen for MG 63 (6-TG R) cells (AID 1347105). Note: nearly all actives have a fitted effect of over 50% in size. Note: potency is the fitted concentration of half-maximal effect. A digest of the protocol:
as §1

Experiment [4] in a line: qHTS of pediatric cancer cell lines to identify multiple opportunities for drug repurposing: Primary screen for control Hh wild type fibroblast cells (AID 1347106).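 Note: series mostly up to about 46 µM; a drop in luminescence marks cytotoxicity and a rise apparent proliferation; nearly all actives have a fitted effect of over 55% in size.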 Summed up:
(§2)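 Cells (500-1,000/well) in growth media were settled 5 h at 37 degrees C, then given compounds for 48 h. Viability was read as CellTiter-Glo luminescence. Primary runs used MIPE at 11 points (0.78 nM-46 µM) and NPC at 8 points (0.59 nM-46 µM); follow-ups used 11 points.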

Experiment [5] in a line: qHTS of pediatric cancer cell lines to identify multiple opportunities for drug repurposing: Primary screen for Rh30 cells (AID 1347107). Note: series mostly up to about 46 µM; nearly all actives have a fitted effect of over 75% in size. A digest of the protocol:
as §2

The nature of experiment [6]: qHTS of pediatric cancer cell lines to identify multiple opportunities for drug repurposing: Primary screen for Rh41 cells (AID 1347108). Note: nearly all actives have a fitted effect of over 70% in size. Note: potency is the fitted concentration of half-maximal effect. Summed up:
as §1

Experiment [7] in a line: qHTS of pediatric cancer cell lines to identify multiple opportunities for drug repurposing: Confirmatory screen for NB1643 cells (AID 1347109). Note: nearly all actives have a fitted effect of over 45% in size. Note: potency is the fitted concentration of half-maximal effect. A digest of the protocol:
as §2

A short description of experiment [8]: qHTS of pediatric cancer cell lines to identify multiple opportunities for drug repurposing: Confirmatory screen for A673 cells (AID 1347110).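 Note: cells exposed to compound for 48 h before the viability read; nearly all actives have a fitted effect of over 65% in size.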 Note: potency is the fitted concentration of half-maximal effect. A digest of the protocol:
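Cells plated at 500-1,000/well were treated five hours later with multi-point dilutions up to 46 µM final. After two days, CellTiter-Glo was added and luminescence read.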

Experiment [9] in a line: qHTS of pediatric cancer cell lines to identify multiple opportunities for drug repurposing: Confirmatory screen for BT-12 cells (AID 1347112). Note: nearly all actives have a fitted effect of over 55% in size. Note: potency is the fitted concentration of half-maximal effect. Summed up:
as §2

Experiment [10] in a line: qHTS of pediatric cancer cell lines to identify multiple opportunities for drug repurposing: Confirmatory screen for SK-N-MC cells (AID 1347111).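 Note: potency is the fitted concentration of half-maximal effect; cells exposed to compound for 48 h before the readout; nearly all actives have a fitted effect of over 70% in size.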 A digest of the protocol: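 Metabolically active cells were quantified by ATP-dependent luminescence (CellTiter-Glo, 15 min at room temperature) following 48 h treatment. Cells had been plated at 500-1,000 per well and settled for 5 h beforehand.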

As to `NC(=O)NS(=O)(=O)c1ccc(Cl)cc1`, the Potency entry in experiment [1], in experiment [2], in experiment [3], in experiment [4], in experiment [5] and in experiment [6] was “inactive” each time.

`CCNC(=O)NCCCOc1cccc(CN2CCCCC2)c1`: the Potency result in experiment [1], in [2], in experiment [3], in experiment [4], in experiment [5] and in experiment [6] was “inactive” in each case.

As for `CC(=O)/C=C/C=C1/C2CCC(C2)C1(C)C` (stereo unspecified), the Potency result in experiment [1], in experiment [2], in experiment [3], in [4], in experiment [5] and in [6] was “inactive” in each case.

As for `Nc1nnnn1-c1ccccc1`, the Potency result in experiment [1], in experiment [2], in [3], in experiment [4], in [5] and in experiment [6] was “inactive” each time.

Take `CCN(CC)CCN`: the Potency entry in experiment [1], in experiment [2], in experiment [3], in [4], in experiment [5] and in experiment [6] was “inactive” throughout.

As for `CN(C(=O)C(Cl)Cl)c1ccc(OC(=O)c2ccco2)cc1`, the Potency result in experiment [1], in experiment [2], in experiment [3], in experiment [4], in experiment [5] and in experiment [6] was “inactive” in each case.

For the compound `CC(=O)Nc1c(I)c(NC(C)=O)c(I)c(C(=O)O)c1I`, the Potency result in experiment [1], in experiment [2], in experiment [3], in experiment [4], in [5] and in experiment [6] was “inactive” throughout.

`CN1[C@@H]2CC[C@H]1CC(NC(=O)n1c(=O)[nH]c3ccccc31)C2` (stereo partly specified): the Potency result in experiment [1], in [2], in experiment [3], in experiment [4], in experiment [5] and in [6] was “inactive” each time.

With `Cc1cccc(C)c1NC(=O)c1cc(S(N)(=O)=O)c(Cl)cc1O`, the Potency entry in [1], in experiment [2], in [3], in [4], in experiment [5] and in experiment [6] was “inactive” each time.

Consider `CCOC(=O)c1ccc(NC(=O)CN2CCCCC2)cc1`, for which the Potency entry in experiment [1], in experiment [2], in experiment [3], in [4], in experiment [5] and in experiment [6] was “inactive” each time.

As for `Nc1c[n+](N2CCOCC2)no1`, the Potency entry in experiment [1], in experiment [2], in experiment [3], in experiment [4], in experiment [5] and in [6] was “inactive” throughout.

As to `CCCCCCCCCCCCCCCCCCN(C)C`, the Potency result in [1], in [2], in experiment [3], in experiment [4], in experiment [5] and in experiment [6] was “inactive” throughout.

Consider `CC1c2ccccc2CN1NC(=O)c1ccc(Cl)c(S(N)(=O)=O)c1` (stereo unspecified), for which the Potency entry in [1], in [2], in [3], in experiment [4], in experiment [5] and in experiment [6] was “inactive” in each case.

On to `N=C(N)c1ccc(OCCCOc2ccc(C(=N)N)cc2)cc1`, for which the Potency result in experiment [1], in experiment [2], in experiment [3], in experiment [4], in experiment [5] and in [7] was “inactive” throughout. Further, the Potency entry in experiment [8] was “inactive”.

With `CCOC(=O)O[C@]1(C(=O)OCCl)CC[C@H]2[C@@H]3CCC4=CC(=O)C=C[C@]4(C)[C@H]3[C@@H](O)C[C@@]21C`, the Potency result in experiment [1], in [2], in [3], in experiment [4], in experiment [5] and in experiment [6] was “inactive” in each case. For the same compound, the Potency entry in experiment [7], in experiment [8] and in experiment [9] was “inactive” throughout.

For the compound `CCCCCC1Nc2cc(C(F)(F)F)c(S(N)(=O)=O)cc2S(=O)(=O)N1` (stereo unspecified), the Potency entry in experiment [1], in experiment [2], in [3], in experiment [4], in [5] and in experiment [6] was “inactive” each time.

Consider `CN(C)CCN(Cc1ccsc1)c1ccccn1`, for which the Potency entry in experiment [1], in experiment [2], in [3], in experiment [4], in experiment [5] and in [6] was “inactive” in each case. The Potency entry in [7], in [8] and in experiment [9] was “inactive” each time.

As for `CN1C(=O)c2ccccc2C1=O`, the Potency result in experiment [1], in [2], in experiment [3], in [4], in experiment [5] and in [6] was “inactive” in each case.

`Cc1cc(O)c2c(O)c3c(O)cccc3cc2c1`: the Potency entry in experiment [1], in [2], in [3], in [5] and in experiment [6] was “inactive” throughout.

On to `C[C@@H]1CCC[C@H](C)N1CCCC(O)(c1ccccc1)c1ccccn1` (stereo partly specified), for which the Potency entry in experiment [1], in experiment [2], in experiment [3], in [5] and in experiment [6] was “inactive” each time.

For the compound `CC[C@@]1(O)C(=O)OCc2c1cc1n(c2=O)Cc2c-1nc1ccccc1c2/C=N/OC(C)(C)C`, the Potency in experiment [1] is 34.7 nM (active); in experiment [2], 668 nM (active); in [3], 26.6 nM (active); in experiment [6], 944 nM (active); in experiment [7], 41.4 nM (active); in [8] it was 11.7 nM (active). In addition, the Potency was 5.2 nM (active) in [10] and 1040 nM (active) in [9]. Further, the Potency entry in experiment [4] was “inactive”.

Take `CN(C)CCN1CCN(c2cccc(Cl)c2)C1=O`: the Potency result in experiment [1], in experiment [2], in experiment [3], in experiment [5] and in experiment [6] was “inactive” throughout.

For the compound `CCOCCn1c(C2CCN(CCc3ccc(C(C)(C)C(=O)O)cc3)CC2)nc2ccccc21`, the Potency result in experiment [1], in experiment [2], in [3], in experiment [4], in experiment [5] and in experiment [6] was “inactive” throughout.

`CCOC(=O)NNc1ccc(N(CC)CC(C)O)nn1` (stereo unspecified): the Potency result in experiment [1], in [2], in experiment [3], in experiment [5] and in [6] was “inactive” in each case.

Turning to `COc1cc(/C=C/C(N)=O)cc(OC)c1OC`, the Potency result in [1], in experiment [2], in experiment [3], in experiment [4], in experiment [5] and in experiment [6] was “inactive” throughout. Moreover, the Potency entry in experiment [8] was “inactive”.

Consider `Cc1cc(CCCOc2c(C)cc(-c3noc(C(F)(F)F)n3)cc2C)on1`, for which the Potency in experiment [1] is 19500 nM (active). The Potency entry in [2], in experiment [3], in experiment [5] and in experiment [6] was “inactive” each time.

`CC(=O)OCC(=O)[C@@]1(O)[C@H](OC(C)=O)C[C@H]2[C@@H]3CCC4=CC(=O)C=C[C@]4(C)[C@@]3(F)[C@@H](O)C[C@@]21C`: the Potency entry in [1], in [2], in [3], in experiment [4], in experiment [5] and in experiment [6] was “inactive” throughout. The Potency result in experiment [7], in [8] and in [9] was “inactive” in each case.

Take `C[C@]12CCC(=O)C=C1CC[C@@H]1[C@@H]2[C@@H](O)C[C@@]2(C)[C@H]1CC[C@]2(O)C(=O)COC(=O)CCC(=O)O`: the Potency entry in experiment [1], in [2], in experiment [3], in experiment [4], in [5] and in experiment [6] was “inactive” each time. For the same compound, the Potency result in [7], in [8] and in experiment [9] was “inactive” each time. Besides, the Potency in experiment [10] is 18500 nM (active).
